Screening data deposited in PubChem by several laboratories.
Most compounds without a hit are left out; they make up all but 32% or so of the library.
PostGolgi ctrl – yeast control strain growth, post-Golgi counter-screen. efflux-deficient yeast background strain, growth absorbance A615, 16 h. inhibition, % at 10 µM. hit rate 5% among 98,000
CYP2C19 activ – activators of human cytochrome P450 2C19; P33261; recombinant CYP2C19, luciferin-H EGE luminescence; active compounds read high; 0 = fully inhibited enzyme, 1 = untreated enzyme; activation factor at 5 µM; 96,000 tested, under 10 active;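 active = activation factor of at least 2 at 5 µM in the primary screen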;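 note: 0 = wells with 2.5 mM tranylcypromine and 1 = vehicle-only wells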
PostGolgi yeast – growth inhibition of a yeast mutant, post-Golgi transport screen; hit rate 0.9% among 98,000; post-Golgi transport phenotypic cell assay; inhibition, % at 10 µM; AID 739;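 note: yeast cells grown in 1536-well plates; yeast grown about 18 h at 30C before absorbance read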
CYP2C19 inhib – human CYP2C19 inhibition. AID 778. inhibition, % at 5 µM. CYP2C19 Supersomes, luciferin-H EGE luminescence, 30 min. hit rate 21% among 96,000. P33261;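 active = CYP2C19 inhibition above a set limit at 5 µM in the primary screen, cut at about 50% in these data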;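 note: plate controls were negative control wells for no effect and 2.5 mM tranylcypromine positive control for full effect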
CYP2C9 activ – increases human cytochrome P450 2C9 activity | recombinant CYP2C9, luciferin-H conversion, luminescence; active compounds read high; factor 1 = untreated enzyme, 0 = blocked | activation factor at 5 µM | hit rate 1.4% among 96,000 | AID 1024;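 active = activation factor of 2 or more for CYP2C9 at a 5 µM dose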;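 note: 0 = sulfaphenazole-blocked wells and 1 = vehicle-only wells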
Target sequence (P11712 whole entry, looked up): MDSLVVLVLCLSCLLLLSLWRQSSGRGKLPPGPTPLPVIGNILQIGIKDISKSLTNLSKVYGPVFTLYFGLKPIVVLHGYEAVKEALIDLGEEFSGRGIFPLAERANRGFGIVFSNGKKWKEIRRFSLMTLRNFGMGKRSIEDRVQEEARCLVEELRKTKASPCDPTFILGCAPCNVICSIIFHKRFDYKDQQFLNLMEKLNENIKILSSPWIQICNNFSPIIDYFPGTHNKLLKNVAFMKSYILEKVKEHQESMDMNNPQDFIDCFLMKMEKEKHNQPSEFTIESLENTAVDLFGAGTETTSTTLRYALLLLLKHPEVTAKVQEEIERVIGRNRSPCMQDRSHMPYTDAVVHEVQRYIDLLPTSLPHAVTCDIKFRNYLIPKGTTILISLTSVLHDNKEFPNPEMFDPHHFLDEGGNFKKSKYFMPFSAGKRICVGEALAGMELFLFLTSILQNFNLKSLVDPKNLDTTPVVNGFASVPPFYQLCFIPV
CYP2C9 inhib – blocks human cytochrome P450 2C9. AID 777. hit rate 20% among 96,000. CYP2C9 Supersomes, luciferin-H conversion, luminescence. inhibition, % at 5 µM. P11712;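 active = blocking of liver enzyme CYP2C9 beyond about 50% at 5 µM, limit read from the data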
Active calls of the source: *; . = no result given. Cut-off read from the data, not from the text of the source, unless noted: active = inhibition above about 30%; inactive = the rest.

SMILES	PostGolgi ctrl	CYP2C19 activ	PostGolgi yeast	CYP2C19 inhib	CYP2C9 activ	CYP2C9 inhib
CC(OC(=O)CNC(=O)c1ccc2c(c1)OCO2)C(=O)NCCC1=CCCCC1 (centres undefined)	26	0.4	-2	63*	0.6	41
CCCc1nc2ccccc2c(=O)n1N	4	1	2	5	1	4
CNC(=O)c1cc2cc(OC)ccc2n1CCN(Cc1ccccc1)Cc1ccccc1	10	0.1	-8	92*	0.3	67*
COc1ccc(CN/C=C2\CCCCC2=O)cc1	-1	1	13	3	1.1	-5
C=CCN(c1ccc(C(=O)N2CCN(c3ccc(F)cc3)CC2)cc1)S(C)(=O)=O	12	0.6	1	44	0.4	55*
CCCCOc1ccc(CNC(=O)NS(=O)(=O)c2ccc(OCC)cc2)cc1	-7	0.9	-2	10	0.1	86*
CCOC(=O)/C(C(C)=O)=C1/OC(=O)c2ccccc21	-2	1.1	11	-10	1	-1
COc1ccc(CCNC(=O)COC(=O)c2ccc(Br)o2)cc1	2	0.6	7	42	0.2	78*
COc1ccc(Cl)cc1NC(=O)CSc1nnc(Cc2cccn2C)n1-c1ccc(F)cc1	32*	0.7	4	27	0.9	11
O=C1C(Nc2ccccc2)=C(N2CCCCC2)C(=O)c2ccccc21	9	0.3	10	68*	0.5	50
COc1ccccc1NC(=O)c1ccc(-c2ccccc2F)o1	8	1	3	4	1	-2
O=C(Nc1ccc2nc(-c3ccco3)[nH]c2c1)c1ccco1	-9	1	3	5	1.3	-30
C/C(CC(=O)Nc1ccc(Cl)c(Cl)c1)=N\NC(N)=S	-4	0.3	-4	72*	0.7	29
Cn1c(NCc2ccccc2)nc2c1c(=O)n(Cc1ccc(Br)cc1)c(=O)n2C	21	0.1	2	89*	0	97*
CCc1ccc(OCc2nnc(NC(=O)c3cccs3)s2)cc1	-13	1.1	11	-7	0.7	33
COc1ccc(N(CC(=O)Nc2ccccc2C(=O)NCCc2ccccc2)S(C)(=O)=O)cc1OC	4	0.2	1	82*	0	99*
Cc1ccc(S(=O)(=O)NCc2ccncc2)cc1	-5	0	4	97*	0.8	24
COC(=O)c1cccc(NC(=O)c2cc3sccc3n2C)c1	23	0.2	14	77*	0.5	53*
O=S(=O)(NC1CCCCC1)c1ccc(Cl)s1	7	0.1	8	90*	0.2	85*
Nc1nc(SCC(=O)N2CCCc3ccccc32)n(-c2ccccc2)n1	-5	0.3	-7	75*	0.7	34
C=CCNS(=O)(=O)c1ccc(OCC(=O)OC)cc1	25	0.3	1	70*	0.3	71*
CCOC(=O)C1CCN(c2c(NCc3ccc(C(=O)NC4CCCC4)cc3)c(=O)c2=O)CC1	1	0.9	-1	7	0.4	61*
CCOc1ccc(S(=O)(=O)N2CCN(c3ccc(OC)cc3)CC2)c2cccnc12	2	0.8	16	17	0.6	42
COc1ccc(N=C(N(C)C)P(=O)(N(C)C)N(C)C)cc1	6	0.9	9	8	1.1	-8
CCn1c(C(=O)NC(C)c2ccc3c(c2)OCCO3)cc2sccc21 (centres undefined)	24	0.9	-3	10	0.7	33
SMILES	PostGolgi ctrl	CYP2C19 activ	PostGolgi yeast	CYP2C19 inhib	CYP2C9 activ	CYP2C9 inhib
O=C1NN(c2ccccc2)C(=O)C2C3C=CC(C4CC34)C12 (centres undefined)	1	1	11	-2	1.2	-20
CC(C)C(NC(=O)c1ccccc1)c1nnc(SCC(=O)Nc2nccs2)n1C (centres undefined)	-5	1	-4	2	0.9	9
O=C(NCc1ccco1)c1ccc2ccccc2c1	4	0.7	7	28	1	-4
CCC(C)NC(=O)c1c(N)n(/N=C/c2ccccn2)c2nc3ccccc3nc12 (centres undefined)	37*	0.8	1	23	0.7	25
CC1(C)CC(=O)C2=C(C1)OC(N)=C(C#N)C2C#Cc1ccccc1 (centres undefined)	15	0.8	1	15	0.3	69*
CCC(CC)C(=O)NCCc1ccc(S(N)(=O)=O)cc1	-1	1.1	8	-14	0.5	49
O=C(NCc1ccco1)C1CCCN(S(=O)(=O)c2cccc3nsnc23)C1 (centres undefined)	7	0.7	2	30	1.1	-8
NCCCCCc1nnc(SCc2ccc(Cl)cc2Cl)o1	-2	0.4	0	61*	0.6	37
COc1ccc(NS(=O)(=O)c2ccc3c(c2)n(C)c(=O)n3C)cc1	-10	0.7	18	27	0.3	74*
CCCc1nc2cc(CC(=O)OC)ccc2o1	1	0.8	-4	20	1	1
NS(=O)(=O)c1ccc(CCNC(=O)C2CCCCN2S(=O)(=O)c2ccccc2)cc1 (centres undefined)	-1	0.9	0	13	0.3	66*
CCCC(=O)N=C1SC2CS(=O)(=O)CC2N1c1ccc(C(C)=O)cc1 (centres undefined)	3	0.9	15	7	0.6	42
COC(=O)C(C)(C(=O)OC)c1ccc([N+](=O)[O-])cn1	-2	0.9	-4	6	1	-5
c1ccc(CCCNc2ncnc3nc[nH]c23)cc1	17	0.9	-1	11	1	2
O=C1C(c2ccc(F)cc2)N(Cc2ccc3c(c2)OCO3)C(=O)CN1C1CCCCC1 (centres undefined)	3	0.8	-4	19	0.7	33
O=S(=O)(c1ccc2c(c1)OCCCO2)N1CCNCC1	10	1.1	5	-6	1.1	-11
c1ccc(-c2nnc(N3CCN(c4ccccn4)CC3)c3ccccc23)cc1	69*	0.3	8	68*	1.3	-31
O=C1c2ccccc2C(Nc2ccc(Cl)cn2)N1c1ccccn1 (centres undefined)	16	.	4	.	.	.
CC(OC(=O)c1nn(C)c(=O)c2ccccc12)C(=O)NCc1ccc2c(c1)OCO2 (centres undefined)	8	0.6	-2	38	0.2	78*
c1ccc2c(c1)oc1c(NCc3ccc4c(c3)OCO4)ncnc12	17	0.3	-1	70*	0.2	85*
CCCCNC(=O)c1ccc2nc(-c3ccco3)c(-c3ccco3)nc2c1	-1	1	-4	4	0.7	31
CCCNC(=O)c1ccccc1NS(=O)(=O)c1ccc2c(c1)OCCO2	-1	0.6	-9	44	2*	-104
Cc1ccc2nc(C)c(C)nc2c1N	-2	0.2	4	77*	0.9	14
CC1CCCCC1NC(=O)CN1C(=O)NC(Cc2ccccc2)(Cc2ccccc2)C1=O (centres undefined)	1	0.4	-2	60*	0.8	20
